# Source: PubChem BioAssay
# Activity calls are given as the source filed them. Unless noted, no rule for the calls is given here.
# How the values were obtained:
# [1] = system: XIP peptide (Xip251-270) binding; assay: XIP fragment 251-270 binding compounds – biochemical, small-molecule microarray, fluorescence 635/667 nm, 0.1 µg/mL protein, primary screen (AID 1182); settings: fluorescent protein binding, 635 nm, higher = more signal, called active from +8 up or from −8 down
# XIP peptide (Xip251-270) = assay: compounds binding XIP fragment 251-270 – biochemical, small-molecule microarray, fluorescence 635/667 nm, 0.5 µg/mL protein, primary screen (AID 1183); settings: fluorescence 635 nm, higher = more signal
# [2] = blood-stage malaria parasite viability loss – strain 3D7, DAPI fluorescence, 100 nL, primary screen (AID 1184);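 also: parasites grown inside human red blood cells in medium with human serum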; settings: P. falciparum 3D7 growth, 3 d, higher = more signal
# [3] = molecular target: Homeobox protein Hox-A13 (Mus musculus) (UniProt Q62424); assay: disruptors of Hoxa13 oligonucleotide interaction – biochemical, fluorescence polarization, labeled oligonucleotide, primary screen (AID 1185); settings: Hoxa13:DNA binding, 15 min, higher = more signal, called active from +8 up or from −8 down
# [4] = blockers of DNA damage checkpoint Chk1 activation – imaging, HeLa, hydroxyurea, phospho-Chk1 antibody, percent positive cells, primary screen (AID 1186); settings: hydroxyurea-induced phospho-Chk1 immunofluorescence imaging, higher = more signal
# [5] = blockers of DNA damage checkpoint Chk1 activation – imaging, HeLa, hydroxyurea, phospho-Chk1 nuclear intensity, primary screen (AID 1187); settings: hydroxyurea-induced phospho-Chk1 immunofluorescence imaging, higher = more signal
# Chain of Homeobox protein Hox-A13 (Mus musculus) (Q62424 whole entry, looked up): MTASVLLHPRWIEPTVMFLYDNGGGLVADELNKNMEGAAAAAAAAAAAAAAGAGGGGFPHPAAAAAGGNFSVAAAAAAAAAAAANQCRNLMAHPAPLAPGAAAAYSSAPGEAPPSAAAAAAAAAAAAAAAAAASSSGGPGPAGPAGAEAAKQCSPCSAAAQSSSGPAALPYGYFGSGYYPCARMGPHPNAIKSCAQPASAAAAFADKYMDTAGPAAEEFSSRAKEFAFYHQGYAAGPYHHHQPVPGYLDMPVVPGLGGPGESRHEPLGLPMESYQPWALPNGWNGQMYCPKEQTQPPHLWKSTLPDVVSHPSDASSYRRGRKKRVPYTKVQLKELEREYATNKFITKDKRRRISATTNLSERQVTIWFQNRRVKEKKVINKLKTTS
Compound,composite z-score [1],composite z-score (XIP peptide (Xip251-270)),z-score [2],z-score [3],z-score [4],z-score [5]
Cc1ccccc1C(O)C1C=CC2C(=O)N(c3ccccc3)C(=O)C2N1Nc1ccc(C(C)C)cc1 (configuration not stated),0.167 (inactive),0.599,-0.739,-1.77 (inactive),0.524 (inactive),0.118 (inactive)
COc1ccc(-c2cc3c(c(-c4ccc(Oc5ccccc5)cc4)n2)[Si](C(C)C)(C(C)C)OC3)cn1,-0.0527 (inactive),0.0792,-1.34,-1.79 (inactive),-0.265 (inactive),0.0655 (inactive)
C=CCOC(=O)[C@H]1[C@@H]2C(=O)O[C@@H](c3ccccc3)[C@@H](c3ccccc3)N2[C@@H](c2ccc(OCCOC(=O)[C@@H]3C[C@@H]4C(=O)N[C@@H](CCCCNC(C)=O)C(=O)N4[C@@H]3c3ccc(O)cc3)cc2)[C@]12C(=O)Nc1ccccc12,2.75 (inactive),0.818,-1.8,-1.89 (inactive),-0.731 (inactive),0.21 (inactive)
O=C1[C@@]23C=C(Br)[C@H](C[C@@H]2CCOC3)[C@@]12CO2,0.792 (inactive),-0.377,1.37,0.0303 (inactive),-0.259 (inactive),-0.561 (inactive)
C=C(C)[C@@H]1CC=C(C(O)C2C=CC3C(=O)N(C)C(=O)C3N2Nc2ccccc2)CC1 (some centres not stated),0.469 (inactive),0.147,-0.0575,-4.59 (inactive),-0.63 (inactive),-0.968 (inactive)
NC(=O)NCC#Cc1ccc2c(c1)[C@]1(C(=O)N2)[C@H](C(=O)Nc2nc3ccccc3s2)[C@H]2C(=O)O[C@H](c3ccccc3)[C@H](c3ccccc3)N2[C@@H]1c1ccccc1OCCO,0.478 (inactive),0.606,-1.74,2.54 (inactive),0.302 (inactive),0.603 (inactive)
C=C(C)[C@@H]1CC=C(C(O)C2C=CC3C(=O)N(c4ccccc4)C(=O)C3N2Nc2ccccc2)CC1 (some centres not stated),0.0668 (inactive),0.717,0.759,-2.62 (inactive),-0.437 (inactive),-0.626 (inactive)
COc1ccc([Si](C)(C)[C@@H]2[C@@H](CCO)O[C@]3(C(=O)N(Cc4ccc(N(C=O)c5ccccc5)cc4)c4ccccc43)[C@H]2C)cc1,-0.0075 (inactive),-0.0404,-2.7,-1.54 (inactive),-1.27 (inactive),-1.31 (inactive)
C=C[C@H](OC)[C@@H](OC(=O)Nc1ccc(OC)cc1)c1ccc(O)c(F)c1,-0.0346 (inactive),-0.893,-0.343,-3.1 (inactive),0.495 (inactive),0.76 (inactive)
CCCC[C@@H]1C[C@H]1[C@@H](NC(=O)C(C)(C)C)c1ccc(C(F)(F)F)cc1,0.503 (inactive),0.414,-0.948,1.43 (inactive),-0.109 (inactive),-0.236 (inactive)
COc1ccc(C(=O)Nc2ccc(CN3C(=O)[C@]4(O[C@H](CCO)[C@@H]([Si](C)(C)c5ccc(OC)cc5)[C@@H]4C)c4ccccc43)cc2)cc1,2.8 (inactive),0.618,-2.82,-0.677 (inactive),-0.02 (inactive),0.458 (inactive)
CC1CC/C=C\[C@H]2OC34C=CCN(Cc5ccccc5)C(=O)[C@H]3N(CCCO)C(=O)[C@@H]4C2C(=O)O1 (some centres not stated),0.15 (inactive),0.737,0.295,-4.95 (inactive),-0.364 (inactive),-0.491 (inactive)
CC(=O)n1cc(C(O)C2C=CC3C(=O)N(c4ccccc4)C(=O)C3N2Nc2ccc([N+](=O)[O-])cc2)c2ccccc21 (configuration not stated),1.15 (inactive),0.87,-0.306,-4.3 (inactive),0.541 (inactive),-0.219 (inactive)
C=CCNC(=O)[C@@H]1[C@H]2C(=O)O[C@H](c3ccccc3)[C@H](c3ccccc3)N2[C@H](c2ccccc2OCCO)[C@@]12C(=O)N(C(=O)OCCOC)c1ccccc12,3.44 (inactive),0.737,-1.16,-4.27 (inactive),0.115 (inactive),0.494 (inactive)
O=C1c2ccccc2[C@](Cc2ccccc2I)(C(=O)NCCN2CCOCC2)[C@H](c2ccc(CO)cc2)N1C1CCCCC1,0.45 (inactive),0.652,-1.79,-5.61 (inactive),0.16 (inactive),-6.65 (inactive)
CCC[C@@H]1C[C@@]1(CCC)[C@@H](NC(=O)c1ccccc1)c1cccc(Cl)c1,0.11 (inactive),-0.211,-0.348,2.13 (inactive),-0.769 (inactive),-0.608 (inactive)
COc1ccc([C@H]2OC[C@@H]3C[C@@H](Cc4ccccc4)C(=O)N32)cc1,0.617 (inactive),0.0682,0.583,-1.06 (inactive),0.375 (inactive),0.0727 (inactive)
COc1ccccc1CN1C(=O)c2ccccc2[C@@H](C(=O)NC2CC2)[C@@H]1c1ccc(CO)cc1,0.98 (inactive),0.835,-1.79,-2.46 (inactive),0.0151 (inactive),0.351 (inactive)
COc1cc2c(cc1OC)CN(C(=O)[C@H]1[C@@H]3C(=O)O[C@@H](c4ccccc4)[C@@H](c4ccccc4)N3[C@@H](c3ccc(O)cc3)[C@]13C(=O)Nc1ccccc13)CC2,0.602 (inactive),0.755,-0.044,-2.37 (inactive),-0.169 (inactive),-0.238 (inactive)
CC(C)C[C@@H]1NC(=O)[C@@H]2C[C@H](C(=O)O)[C@H](c3cccc(OCCO)c3)N2C1=O,1.04 (inactive),0.708,-0.222,-2.76 (inactive),0.0342 (inactive),0.153 (inactive)
COCCOC(=O)N1C(=O)[C@@]2(c3cc(C#CCC(C(=O)OC)C(=O)OC)ccc31)[C@H](c1ccccc1OCCO)N1[C@H](c3ccccc3)[C@H](c3ccccc3)OC(=O)[C@H]1[C@@H]2C(=O)N1CCN(c2ncccn2)CC1,0.311 (inactive),0.62,-2.25,0.271 (inactive),-0.225 (inactive),-0.236 (inactive)
COCCCNC(=O)[C@@H]1c2ccccc2C(=O)N(Cc2ccccc2Cl)[C@H]1c1ccc(CO)cc1,0.432 (inactive),0.0699,0.652,-2.2 (inactive),-0.57 (inactive),-0.352 (inactive)
